Bioassay records: PubChem BioAssay, National Center for Advancing Translational Sciences (NCATS)
TGFb inhibitor: blocks TGF-b signaling | AID 588855 | actives 1.2% (n = 410,000) | Potency, µM (titrated, usually from 46.1 µM), inactives show at the highest dose activity, negative = inhibition, actives largely listed as inhibitors | HepG2 CAGA-GFP TGF-b/SMAD3 reporter, GFP fluorescence, 18 h; TGF-beta stimulated, 500 pg/mL final; further: potency means the concentration at half of the fitted maximal effect; on the % scale 0 is the no-effect control and ±100 the full control effect; nearly all actives have a fitted effect of over 65% in size
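Using HEPG2 CAGA-GFP reporter cells at 1000 cells/well, we pinned test compounds, stimulated with recombinant TGF-beta (500 pg/mL final) and measured total well GFP after 18 h.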
HepG2 tox: counter-screen for TGF-b inhibitors: cytotoxicity in HepG2 cells; HepG2 CAGA-GFP viability, ATP luminescence, 18 h; Potency, µM (highest dose often 46.1 µM), for the others: at the top dose activity change, negative = cytotoxicity, most hits filed as cytotoxic; actives 0.76% (n = 410,000); AID 588856; further: potency means the concentration at half of the fitted maximal effect
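HepG2 CAGA-GFP cells (1000/well, DMEM with 1% FBS) received compound, then TGF-beta at 500 pg/mL final, and were incubated 18 hours at 37 degrees C. Viability was read by CellTiter-Glo luminescence. Media-only wells were set as complete cell-killing and DMSO as no toxicity.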
ATXN2 expr inh: inhibitors of ATXN2 expression; HEK-293 ATXN2-luciferase reporter, luminescence, 24 h; Potency, µM (titrated, usually from 57 µM), for inactives: top-dose activity change, negative = inhibition, hits mostly inhibitors; actives 0.72% (n = 360,000); AID 1745845; further: potency means the concentration at half of the fitted maximal effect; on the % scale 0 is the no-effect control and ±100 the full control effect; nearly all actives have a fitted effect of over 55% in size
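ATXN2-luciferase reporter cells (luciferase flanked by upstream and downstream ATXN2 gene portions) were treated 24 h at 37 °C with compounds at up to 57 uM. SteadyGlo luminescence gave expression; GF-AFC fluorescence gave viability.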
IL-1B inflam inh: inhibitors of inflammasome signaling (IL-1 beta secretion); actives 4.7% (n = 360,000); activity change, % at 57.5 µM; THP-1 LPS/ATP IL-1B secretion, AlphaLISA, 16 h; stronger effect = lower value; in the data active means activity change below about -50%; inconclusive means mostly about -30% to -49%; further: on the % scale 0 is the no-effect control and ±100 the full control effect
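THP-1 cells pretreated 1 hr with compounds (up to 57.5 uM final), then stimulated with LPS (250 ng/mL final) plus ATP (1.25 mM final); secreted IL-1B measured by AlphaLISA after 16 hr, decreased signal indicating inhibition.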
ATXN viability: cell viability loss in ATXN counter-screen; AID 651635; S2 cells (HEK-293 line with an ATXN2-luciferase reporter) viability, CellTiter-Fluor protease fluorescence, 24 h; actives 0.49% (n = 400,000); Potency, µM (doses to about 56.7 µM), hits mostly cytotoxic; further: potency means the concentration at half of the fitted maximal effect; nearly all actives have a fitted effect of over 40% in size
An asterisk follows results filed as active; i = inactive; ? = inconclusive; nt = no result shown. Only some compounds are listed: those with a hit (about 5.7% of all), similar ones and a draw of the others. Unless noted, the call rests on the fitted dose curve; in most records, active means well fitted curve in the direction sought with a large enough effect; inconclusive means small, poorly fitted or top-dose-only effect, or another doubt; inactive means no such curve, though single readings can be large; an effect the other way counts as inactive or inconclusive.

SMILES	TGFb inhibitor	HepG2 tox	ATXN2 expr inh	IL-1B inflam inh	ATXN viability
Cc1sc2ncnc(N3CCN(S(=O)(=O)c4ccc(F)cc4)CC3)c2c1C	-4%	-29%	-34%	-57*	?
Cc1nc2cc(NC(=O)[C@@H]3C[C@@H](Sc4ccccn4)CN3Cc3cccc(F)c3)ccc2s1	nt	nt	nt	nt	i
CCOC(=O)c1ccc2ncc(C(=O)OCC)c(NCCN(C)C)c2c1	2%	-6%	3%	?	i
Cc1ccc(S(=O)(=O)/N=C2\C=C(NS(=O)(=O)c3ccccc3)C(=O)c3ccccc32)cc1	?	-40%	-31%	49	20µM*
Cc1ccc(S(=O)(=O)N2CCCCC2)cc1NC(=O)c1ccco1	3%	12%	nt	-17	i
O=C1CN(CCN2CC(=O)NC(=O)C2)CC(=O)N1	-1%	13%	nt	nt	nt
O=C(Nc1ccc(Oc2cccc(C(F)(F)F)c2)nc1)c1ccco1	-3%	-22%	-15%	-13	?
CCOc1ccc(CNC(=O)CCn2c(=O)c3cccn3c3ccc(F)cc32)cc1	-18%	16%	nt	nt	nt
COc1ccc(Br)cc1C(=O)NC(=S)Nc1ccc(CN2CCOCC2)cc1	-8%	-17%	25µM*	-68*	i
Cc1ccccc1C(=O)Nc1cc(-c2cc(C(C)(C)C)oc2C)nn1C	8%	-24%	-9%	-59*	i
COc1ccc(NC(=S)NC(NC(=O)c2cccc(Cl)c2)C(Cl)(Cl)Cl)c([N+](=O)[O-])c1 (centres undefined)	22µM*	-56%	?	-60*	?
COc1ccccc1C(=O)Nc1nc2ccccc2[nH]1	-7%	2.8µM*	0.32µM*	-25	i
CCCCCCSc1ccc(-c2nc3ccc(Cl)cn3c2NCCCC)cc1OC	?	-22%	3%	-15	i
N#C/C(=N/Nc1ccc(OC(F)(F)F)cc1)C(N)=S	?	-162%	nt	-64*	nt
COc1ccc(C(=O)NC(=S)NNC(=O)c2ccc(C)cc2)cc1	-19%	-44%	-34%	32	?
CCC(C)C1C(C#N)=C(N)Oc2n[nH]c(-c3ccccc3)c21 (centres undefined)	-16%	-22%	?	-20	i
N#C/C(=C/c1cn(-c2ccccc2)nc1-c1cccc(OCc2ccc(F)cc2)c1)C(=O)NCCCn1ccnc1	?	-46%	?	-68*	i
CCC(=O)c1ccc(OCC(=O)Nc2ccccc2C(=O)N2CCCCC2)cc1	-10%	-6%	-5%	-62*	i
COc1ccc(CCN(C(=S)Nc2ccccc2)C2CC(=O)N(c3ccccc3)C2=O)cc1 (centres undefined)	-10%	-38%	-9%	19	i
CN(c1ccccc1)S(=O)(=O)c1ccc(NC(=O)c2cccs2)cc1	?	-4%	-12%	-60*	i
Cc1ccc(C(=O)N/C(=C\c2ccc(-c3cc(Cl)ccc3Cl)o2)C(=O)NCc2cccnc2)cc1	?	-11%	-31%	-60*	i
CCOc1c(Cl)cc(CNc2ccc3[nH]c(=O)[nH]c3c2)cc1OC	3%	-12%	-28%	nt	?
CC(C)CN(C(=O)CN(C)CC(=O)Nc1ccc(Cl)c(C(F)(F)F)c1)c1c(N)n(CC(C)C)c(=O)[nH]c1=O	-3%	-8%	-15%	-66*	i
OC(CNc1ccnc2cc(Cl)ccc12)CNC1CCCCC1 (centres undefined)	?	-93%	32µM*	-114*	nt
Oc1ccc(CCNc2c3ccccc3nc3ccccc23)cc1O	?	-20%	?	-99*	?
SMILES	TGFb inhibitor	HepG2 tox	ATXN2 expr inh	IL-1B inflam inh	ATXN viability
CCOc1cc(CN2CCCC(C(=O)c3cccc(C(F)(F)F)c3)C2)ccc1O (centres undefined)	1%	-22%	-27%	-3	i
CC1Cc2ccccc2N1C(=O)C1CCN(S(=O)(=O)c2cccs2)CC1 (centres undefined)	-2%	0%	4%	-67*	i
Cc1ccc(/C=C/c2onc(C)c2S(=O)(=O)N2CCC(C(=O)N(CCC(C)C)Cc3ccco3)CC2)cc1	-1%	-9%	nt	nt	nt
CCc1c(C)nc(SCCOc2ccc(OC)cc2)[nH]c1=O	4%	0.32µM*	3%	35	i
CCCCCCCCN1C(=O)[C@H](CC(=O)NCc2ccc(OC)c(OC)c2)C[C@@]2(C(=O)OC)CCCCC=C12	nt	nt	?	-58*	nt
Cc1cc2nccc(C)c2cc1C	-13%	2%	nt	nt	nt
NC(=O)c1nsc(C(=O)N(Cc2ccco2)C(C(=O)NC2CCCC2)c2ccc(O)cc2)c1N (centres undefined)	?	-8%	-11%	-1	i
Cc1ccccc1OCCn1cc(/C=C(\C#N)C(=O)NCc2ccco2)c2ccccc21	5%	-4%	?	26	?
Brc1ccc(OCc2ccccc2)c(CNCC2CCCO2)c1 (centres undefined)	-11%	-46%	nt	-18	i
NC(c1csc(Nc2ccccn2)n1)C1CCCCC1 (centres undefined)	-5%	-4%	?	-68*	?
COc1ccc2nc(Nc3ccccc3)sc2c1	6%	4%	88%	-67*	nt
O=C(Nc1nccs1)[C@@H]1CC=C[C@@H]2CCN(C3CC3)C(=O)[C@@H]21	2%	-2%	nt	nt	nt
COc1ccc(OC)c(N=c2ssnc2Cl)c1	10%	-27%	-5%	-7	i
COc1ccc(OC)c(C(=O)N(Cc2cc3cccc(C)c3nc2N2CCC(O)CC2)C2CC2)c1	nt	nt	nt	nt	i
CCCCN1CC(c2nc3ccccc3n2CCCCOc2cccc(C)c2C)CC1=O (centres undefined)	?	11µM*	?	nt	?
Cn1cc(-c2csc(C(C)(O)c3cccnc3)n2)cn1 (centres undefined)	7%	2.2µM*	0%	7	i
CCc1ccccc1NC(=O)c1ccc([N+](=O)[O-])s1	11µM*	11µM*	?	?	i
CC(=O)N1CCCc2cc(S(=O)(=O)NCc3ccc(OC(C)C)cc3)ccc21	-19%	-22%	-2%	nt	i
O=S(=O)(c1ccc(F)cc1)N1CCN(c2nc(-c3ccccc3)nc3ccccc23)CC1	0%	10%	nt	nt	nt
